Assay outcomes as filed in PubChem.
Pf Dd2 inh = Plasmodium falciparum Dd2 growth inhibition; Potency, µM (doses to about 28.9 µM), without a hit: top-dose activity, negative = inhibition, actives largely listed as inhibitors; P. falciparum Dd2 growth, SYBR Green, 72 h; AID 1347417; 120,000 compounds, 4.3% hits; active means well fitted inhibition curve with a large enough effect;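 further: plate controls were DMSO vehicle for no effect and reference drug for full effect; nearly all actives have a fitted effect of over 65% in size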
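Infected erythrocytes (Dd2, 0.3% parasitemia, 2.5% hematocrit final) are added to compound in RPMI-1640/Albumax II medium, grown 72 h at 37C in low oxygen, then lysed with saponin/Triton-X containing SYBR Green and read by fluorescence.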
Numbers without * were called inactive; i = inactive; ! = not active in a repeat; [ ] = dose if it differs, or a comment. The full list was thinned out, with hits kept by preference. Potency means the concentration at half of the fitted maximal effect.

SMILES | Pf Dd2 inh
CN(C)C(=O)N1CCC2(CC1)CN(C(=O)CCCN)Cc1ccccc1O2 | 10%
COc1ccc(-c2ccccc2)cc1N1C(=O)[C@@H]2C[C@H]1CN2C(=O)C1(N)CC1 | -1%
COCc1nc(C2CCCN(C(=O)c3cnccn3)C2)no1 (stereo unspecified) | 18%
CN(C)c1nc(-c2ccncc2)nc2c1CCN(C(=O)c1cc(=O)[nH]c(=O)[nH]1)C2 | -10%
O=C(NCc1ccc(F)cc1)C1CN(c2cccc(Cl)c2)C(=O)N1 (stereo unspecified) | 4%[44.1 µM]
CCCc1noc(-c2cccn3c(CNC(=O)c4ccco4)nnc23)n1 | -12%
CNC(=O)C(C)Cn1ccnc1-c1cccc(CN(C)C)c1 (stereo unspecified) | -1%
Cc1ccsc1C(=O)N1CCC2(CC1)N(C)C(=O)CS2(=O)=O | 28%
CC(C)Cc1nc(CN2C[C@@H]3CC[C@H](C2)N(Cc2ccccc2)C3)no1 | 10µM*
Cc1cnc(C(=O)N[C@@H]2CCC[C@@H]2C(=O)N2CCN(C(C)C)CC2)cn1 | 9%
O=C(C1CCCN(c2nc3ncccc3o2)C1)N1CCN(c2ncccn2)CC1 (stereo unspecified) | i
COCCN1C(=O)c2ccccc2C(C(=O)Nc2nc(C)c(C)s2)C12CCCC2 (stereo unspecified) | 7.9µM*
O=C(NCc1ccco1)C1COC2(CCN(C(=O)c3ccc(F)cc3)CC2)N1C(=O)c1ccccc1 (stereo unspecified) | -24%
CC(C)Cc1cc(C(=O)N2CCCC(c3ccc(C(=O)O)cc3)C2)nc(=O)[nH]1 (stereo unspecified) | -19%
CCOc1ccccc1NC(=O)N1CCC(N2CCN(Cc3ccccc3)C(=O)C2=O)CC1 | 10%[5.79 µM]
C=CCN(C)C(=O)C[C@@H]1c2nc(NC(=O)c3ccc(OC)cc3)sc2C[C@@H]2[C@](C)(CO)[C@H](O)CC[C@]21C | -6%
CN1CCC(CNc2nccc(C3(c4ccccc4Cl)CCNCC3)n2)C1 (stereo unspecified) | -7%
COc1cc(F)ccc1-c1cc(-c2cn[nH]c2)c2cncn2c1 | i
CC(C)N1C[C@H](O)C[C@H]1c1nnc2n1CCN(C(=O)CCc1c[nH]c3ccccc13)CC2 | -20%
CC(=O)N1CCN(C(=O)c2cnc3cc(C)nn3c2)CC1 | 0%[44.1 µM]
CCn1ccnc1CN1CCCC(CNC(=O)c2cccc(OC)c2OC)C1 (stereo unspecified) | -21%
COC(=O)c1ccc2nc(CO[C@H]3CN(C(C)C)C[C@H]3F)[nH]c2c1 | i
CN1CC2(CCN(C(=O)c3cccnc3N(C)C3CCCCC3)CC2)OC1=O | -10%
COc1ccc(C(=O)N2CCC3(CC2)N=C(c2cccc(Br)c2)NO3)c(OC)c1 | 50%
CC(C)CCN1CCCC2(C1)C(=NC1CCCC1)NC(=O)N2c1cccnc1 (stereo unspecified) | -14%
SMILES | Pf Dd2 inh
CC(C)C(=O)N1CCC(N2CC(OCC3CC3)C23CCCCC3)CC1 (stereo unspecified) | 3.2µM*
O=C(C[C@@H]1CCNC[C@@H]1Cc1cc(-c2ccc(F)cc2)on1)NCc1ccc(F)cc1 | i
Cc1ccc(C)c(N2CCN(C(=O)c3cccn4c(=O)c5ccccc5nc34)CC2)c1 | 13µM*
CC(C)(C)CNCC1(O)CCCN(Cc2cccc(F)c2F)C1=O (stereo unspecified) | 4.5µM*
CC1(COc2ccccc2)COc2ccc(C(=O)NCCc3ccccn3)cc2N1 (stereo unspecified) | i
Cc1ccc(C(=O)N2CC[C@@H]3CN(S(C)(=O)=O)[C@@H]3C2)cc1C | 21%
CCOc1ccccc1NC(=O)Cn1c(-c2ccccc2)nc(C)cc1=O | 1.6µM*
COCc1cc(NCc2cccnc2Oc2cccc(C(F)(F)F)c2)ncn1 | -20%
COc1cccc(CSc2nc3ccncc3n2CC(=O)Nc2ccc(OC)c(OC)c2OC)c1 | -10%
Cn1ncc(N2CCCC(CC(=O)NCCN3CCCCC3)C2)cc1=O (stereo unspecified) | 25%
CN1C(=O)CC[C@]2(C(=O)N3CCN(c4ccc(F)cc4)CC3)CCCC[C@@H]12 | -3%
CNC(=O)[C@@H]1C[C@@H](n2cc(CN(C)C(=O)Nc3ccccc3)nn2)CN1 | 1%
Cc1ccc(NC(=O)Cn2cccc2-c2nc(-c3ccccc3)no2)cc1 | 90%
COc1cc(CNCCSc2nnnn2C)cc(Cl)c1OCc1ccccc1 | i
CC(CCN1CCOCC1)NC(=O)c1cccc(NCC(=O)O)c1 (stereo unspecified) | -29%
CC(C(=O)NCC1CCN(Cc2ccc(F)cc2)CC1)C1CCOCC1 (stereo unspecified) | 13%
COc1ccc(NC(=O)CN2C(=O)NC3(CCCCC3)C2=O)cc1Cl | -11%
COc1cccc(-c2n[nH]c3c2CC(=O)N(Cc2ccccn2)C3)c1 | 17%[44.1 µM]
Cc1nonc1CN(C)C(=O)CC(c1ccccc1)c1cccc(Cl)c1 (stereo unspecified) | -21%
O=C(c1ccsc1)N1CCCC(n2cc(-c3nc(C4CC4)no3)nn2)C1 (stereo unspecified) | i
CCN1C(=O)CCN(C(=O)c2cccs2)CC12CCOCC2 | 13%
CC(C)OC(=O)c1cccnc1SCC(=O)Nc1ccc(C(F)(F)F)cc1Cl | 3.2µM*
O=C(CCc1cc2ccccc2[nH]c1=O)NCCN1CCc2ccccc2C1 | 3.2µM*
O=C(c1coc(COc2cccc(C(F)(F)F)c2)n1)N1CCCCCCC1 | -24%
Cc1nc(-c2c3n(c(=O)n(CC(=O)Nc4cccc(Cl)c4)c2=O)CCCCC3)no1 | -14%
SMILES | Pf Dd2 inh
CC(C)c1noc(CNC(=O)C2CCC(=O)N(CCN3CCOCC3)C2)n1 (stereo unspecified) | 15%
O=C(CCc1ccccc1)NCc1nnc2ccc(-c3ccccc3)nn12 | -3%
O=C(CC[C@@H]1CNC(=O)[C@@H]2C[C@H](NCc3ccc(OC(F)(F)F)cc3)CN12)Nc1ccccc1 | i
O=C(c1ccc(C(F)(F)F)cc1)N1CCC2(CC1)Cc1ccccc1NC2=O | -5%
Cc1cccc2ncc(C(=O)NCc3cc4n(n3)CCCNC4)c(=O)n12 | 3%
CC(C)C[C@@H]1N[C@H](C(=O)O)Cc2cn(Cc3nccn3C)c3cccc1c23 | i
CCc1ccc(NC(=O)c2ccc(F)c(S(=O)(=O)N3CCc4ccccc4C3)c2)cc1 | 16%
COCCOC1CCOC2(CCN(C(=O)COc3ccccc3)CC2)C1 (stereo unspecified) | 11µM*
CN(C)c1nccnc1OC1CCN(C(=O)CCCc2ccccc2)C1 (stereo unspecified) | -23%
O=C(CSc1nccn1Cc1ccco1)Nc1cc(C(F)(F)F)ccc1Cl | i
CCc1ccc2nc(N(Cc3cccnc3)C(=O)c3cccs3)sc2c1 | 3.2µM*
CN(C(=O)c1ccc(OC2CCN(C(=O)C3CC3)CC2)cc1)C1CCCc2ccccc21 (stereo unspecified) | i
O=C1CCN(C(=O)c2ccccc2)CCCC(C(=O)NCCCn2cccn2)CCN1 (stereo unspecified) | 1%
Cc1nn(C)c(C)c1C(=O)N1CCCn2ccnc2C1c1ccccc1 (stereo unspecified) | 21%
Fc1ccc(CN2CCC3(CC(c4cccc(C(F)(F)F)c4)=NO3)C2)cc1 (stereo unspecified) | 10µM*
O=C(NCC(c1ccc(Cl)cc1)N1CCCCC1)c1ccc(F)cc1 (stereo unspecified) | -13%
CC(C)NC(=O)N1CCNc2cnc(Nc3cccc(F)c3)nc2C1 | -7%[44.1 µM]
